Our source for the Potency and outcome values is PubChem BioAssay (Tox21).

Values joined by “and” are separate entries in the source; they are usually repeats but may differ in a detail not shown here. Equal values may be shown once. Results filed as inconclusive are left out. Active and inactive are the calls of the source. Unless noted, calls follow the shape of the dose curve; as a rule, active = well fitted curve in the direction sought with a large enough effect in the repeat runs; inconclusive = weak or mixed curves; inactive = no such curve, though single readings can be large; an effect the other way counts as inactive or inconclusive.

Assay [1] is described as follows: qHTS assay for small molecule agonists of the p53 signaling pathway (AID 651631; calls by dose curve; also: nearly all actives have a fitted effect of over 15% in size). In outline:
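We treat p53RE-bla HCT-116 cells with compounds for 16 h at 37 °C, add LiveBLAzer B/G FRET substrate for 2 h at room temperature, and measure fluorescence intensity.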

Assay [2] in a line: qHTS assay for small molecules that induce genotoxicity in human embryonic kidney cells expressing luciferase-tagged ATAD5 (AID 651632). Also: nearly all actives have a fitted effect of over 15% in size. In outline:
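Luminescent reporter readout, HEK293T ATAD5-luc line: 16 hr drug exposure (37C, 5% CO2) followed by Amplite, 30 min RT.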

The nature of assay [3]: qHTS assay for small molecule agonists of the p53 signaling pathway - cell viability (AID 651633; calls by dose curve;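 also: p53RE-bla HCT reporter cells with a stable beta-lactamase p53 reporter; series mostly up to about 83 µM; nearly all actives have a fitted effect of over 30% in size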). In outline:
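p53RE-bla cells, seeded at 4,000 per well and rested 5 h at 37 C/5% CO2, received compounds in DMSO for 16 h at 37 C. CellTiter-Glo was then added, and luminescence was read after 30 min at room temperature to gauge cytotoxicity.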

A short description of assay [4]: qHTS assay for small molecules that induce genotoxicity in human embryonic kidney cells expressing luciferase-tagged ATAD5 - cell viability (AID 651634; calls by dose curve; also: nearly all actives have a fitted effect of over 25% in size; also: potency is read from the fitted curve at half-maximal effect). In outline:
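Viability read: CellTiter-Fluor fluorescence, 30 min at 37C. Cells: HEK293T, luciferase-tagged ATAD5. Exposure: 15.5 hr, 37C, 5% CO2, compound or DMSO vehicle.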

Assay [5] can be described thus: qHTS assay for small molecule disruptors of the mitochondrial membrane potential - cell viability (AID 720634; calls by dose curve;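 also: human HepG2 liver cancer cells; series mostly up to about 83 µM; nearly all actives have a fitted effect of over 20% in size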). In outline: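 HepG2, 1 hr compound, 37 C. ATP luminescence via CellTiter-Glo, 30 min RT, same well as m-MPI.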
Assay [6] can be described thus: qHTS assay for small molecule disruptors of the mitochondrial membrane potential (AID 720635). Also: potency is read from the fitted curve at half-maximal effect. In outline: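 HepG2 cells (2,000/well) attached overnight at 37C, then took compound for 1 hr at 37C, 5% CO2. Mito-MPS dye was added for 30 min; fluorescence was read at 490/535 nm (monomers) and 540/590 nm (aggregates).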
Assay [7] can be described thus: qHTS assay to test for compound auto fluorescence at 460 nm (blue) in HEK293 cells (AID 720678). In outline:
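Triamterene serves as the blue fluorophore standard. Compound signal at 405/460 nm is read in HEK293 wells (2,000 cells, 10% dialyzed FBS) after overnight treatment at 37C.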

Assay [8] is described as follows: qHTS assay to test for compound auto fluorescence at 590 nm (red) in HEK293 cells (AID 720679). In outline: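 We plated HEK293 cells in 10% dialyzed FBS medium, let them adhere for 4-5 hr, then added 23 nL compound. Overnight at 37C and 5% CO2 preceded fluorescence measurement at 540/590nm.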
Assay [9] is described as follows: qHTS assay to test for compound auto fluorescence at 535 nm (green) in HEK293 cells (AID 720680).
The nature of assay [10]: qHTS assay to test for compound auto fluorescence at 460 nm (blue) in HEK293 cell free culture (AID 720681). In outline: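 Test compounds were pinned into cell-free culture medium (DMEM with 10% FBS) and fluorescence was read directly at Ex/Em 405/460 nm. Signals were expressed as fluorescence equivalents of triamterene, with DMSO vehicle as control.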
Assay [11] is described as follows: qHTS assay to test for compound auto fluorescence at 535 nm (green) in HEK293 cell free culture (AID 720682). In outline:
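Green-channel intensity (Ex/Em 485/535 nm) was recorded from compound-treated wells containing only DMEM with 10% FBS. Fluorescein provided the equivalency standard.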

Assay [12] can be described thus: qHTS assay to test for compound auto fluorescence at 590 nm (red) in HEK293 cell free culture (AID 720683). In outline: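 Tox21 10K library compounds were pinned into cell-free DMEM with 10% FBS and fluorescence was read at excitation 540 nm. Activity is expressed as Rose Bengal sodium equivalency.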
Assay [13] in a line: qHTS assay to test for compound auto fluorescence at 590 nm (red) in HepG2 cell free culture (AID 720684). In outline: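 Red fluorescence (540 nm excitation, 590 nm emission) was measured after compound transfer into cell-free MEM supplemented with 10% FBS. Values are equivalencies against Rose Bengal sodium.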
Assay [14] is described as follows: qHTS assay to test for compound auto fluorescence at 460 nm (blue) in HepG2 cell free culture (AID 720685). In outline: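 Compound (23 nL) or DMSO pinned into cell-free MEM with 10% FBS; blue fluorescence read at 405/460 nm excitation/emission, expressed as auto-fluorescence equivalency to triamterene.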
A short description of assay [15]: qHTS assay to test for compound auto fluorescence at 535 nm (green) in HepG2 cell free culture (AID 720686).
A short description of assay [16]: qHTS assay to test for compound auto fluorescence at 460 nm (blue) in HepG2 cells (AID 720687). In outline:
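Cells (2,000/well in MEM with 10% FBS) attached overnight at 37 C, then were exposed to compound or DMSO for 1 hr at 37 C, 5% CO2. Fluorescence read at Ex/Em 405/460 nm, expressed as triamterene-equivalent signal.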

The nature of assay [17]: qHTS assay to test for compound auto fluorescence at 590 nm (red) in HepG2 cells (AID 720674). In outline:
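Rose Bengal sodium served as the red fluorophore standard. HepG2 monolayers (overnight attachment, MEM with 10% FBS) were exposed to test compounds for 1 hr at 37 C and read at Ex 540/Em 590 nm.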

Assay [18] can be described thus: qHTS assay to test for compound auto fluorescence at 535 nm (green) in HepG2 cells (AID 720675).
Assay [19] addresses Glucocorticoid receptor (Homo sapiens) (UniProt P04150). As to the kind of experiment: qHTS assay to identify small molecule antagonists of the glucocorticoid receptor (GR) signaling pathway (AID 720692; active = well fitted inhibition curve with a large enough effect in the signal ratio in the repeat runs, not every such curve was filed as active; the % refers to the signal ratio; also: potency is read from the fitted curve at half-maximal effect). In outline:
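Inhibition of glucocorticoid signalling is measured in HeLa cells with a GRE-controlled beta-lactamase reporter; cells are co-treated with compound and 5 nM dexamethasone (final) for 18 h before FRET substrate readout.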

Glucocorticoid receptor (Homo sapiens), sequence (P04150 whole entry, looked up): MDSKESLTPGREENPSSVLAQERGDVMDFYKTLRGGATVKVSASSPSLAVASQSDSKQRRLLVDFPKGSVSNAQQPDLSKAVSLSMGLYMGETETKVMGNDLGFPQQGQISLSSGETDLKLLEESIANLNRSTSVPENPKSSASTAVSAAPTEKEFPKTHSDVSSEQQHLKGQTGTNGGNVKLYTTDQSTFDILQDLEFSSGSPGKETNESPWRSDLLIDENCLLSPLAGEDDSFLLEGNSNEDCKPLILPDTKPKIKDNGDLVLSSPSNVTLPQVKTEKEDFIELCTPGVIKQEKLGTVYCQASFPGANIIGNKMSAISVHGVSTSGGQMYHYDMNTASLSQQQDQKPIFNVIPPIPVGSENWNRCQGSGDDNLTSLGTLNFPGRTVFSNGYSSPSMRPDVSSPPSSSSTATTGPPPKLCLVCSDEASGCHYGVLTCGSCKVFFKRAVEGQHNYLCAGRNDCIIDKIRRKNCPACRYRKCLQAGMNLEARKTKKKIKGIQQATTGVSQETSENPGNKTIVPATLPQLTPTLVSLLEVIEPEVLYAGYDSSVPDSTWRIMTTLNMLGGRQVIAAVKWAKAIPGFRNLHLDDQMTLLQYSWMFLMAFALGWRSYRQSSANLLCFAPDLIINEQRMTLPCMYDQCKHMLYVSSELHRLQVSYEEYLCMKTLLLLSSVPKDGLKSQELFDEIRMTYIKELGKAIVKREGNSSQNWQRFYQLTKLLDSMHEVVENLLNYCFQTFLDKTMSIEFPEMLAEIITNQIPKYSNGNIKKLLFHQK

For `CCCCNC(=O)NS(=O)(=O)c1ccc(N)cc1`, the Potency entry in [1], in assay [2], in assay [3], in assay [4], in [5] and in [6] was “inactive” throughout. Also, the result in assay [7], in [8], in assay [9], in assay [10], in assay [11] and in [12] was inactive. The molecule was classed as inactive in [13], in assay [14], in assay [15] and in assay [16].

Take `C[C@]12CC[C@@H]3c4ccc(O)cc4C[C@@H](CCCCCCCCCS(=O)CCCC(F)(F)C(F)(F)F)[C@H]3[C@@H]1CC[C@@H]2O` (stereo partly drawn): the Potency entry in assay [1], in assay [2], in assay [3] and in [4] was “inactive” each time. Moreover, the Potency is 2.66 µM (active) and 2.73 µM (active) in [6]; 1.23 µM (active) in assay [19]. Also, the result in [17], in assay [18], in [7], in assay [8], in [9] and in assay [10] was inactive. The result in assay [11], in assay [12], in assay [13], in [14], in assay [15] and in [16] was inactive.

As for `COc1cc(C=O)ccc1O`, the Potency result in assay [1], in assay [2], in assay [3], in [4], in assay [5] and in assay [6] was “inactive” in each case. The result in assay [18], in assay [7], in [8], in assay [9], in assay [10] and in [11] was inactive. For the same molecule, the molecule was classed as inactive in assay [12], in [13], in assay [14], in assay [15] and in [16].

With `CCN(CC)CCOC(=O)c1ccc(N)cc1`, the Potency result in [1], in [2], in [3], in assay [4] and in assay [5] was “inactive” each time. The result in assay [7], in assay [8], in assay [9], in [10], in assay [11] and in assay [12] was inactive. Further, the call in assay [13], in assay [14], in assay [15] and in assay [16] was inactive.

For the molecule `O=[N+]([O-])c1ccc(O)cc1`, the Potency result in assay [1], in assay [2], in [3] and in assay [5] was “inactive” each time. The Potency in [4] was 56.6 µM (active); in assay [6], 71.2 µM (active) and 61.1 µM (active). Moreover, the molecule was called inactive in [7], in assay [8], in assay [9], in [10], in [11] and in [12]. Also, the result in [13], in assay [14], in assay [15] and in [16] was inactive.

Consider `COCCOCCOC`, for which the Potency result in assay [1], in [2], in assay [3], in assay [4], in assay [5] and in assay [6] was “inactive” in each case. The molecule was called inactive in [7], in assay [8], in assay [9], in assay [10], in assay [11] and in assay [12]. Also, the molecule was called inactive in [13], in assay [14], in assay [15] and in assay [16].

For `C[C@]12C=CC(=O)C=C1CC[C@@H]1[C@@H]2C(=O)C[C@@]2(C)[C@H]1CC[C@]2(O)C(=O)CO`, the Potency result in assay [1], in [2], in assay [3], in assay [4], in [5] and in [6] was “inactive” in each case. For the same molecule, the molecule was classed as inactive in assay [18], in assay [7], in assay [8], in assay [9], in [10] and in assay [11]. The outcome in [12], in assay [13], in assay [14], in [15] and in assay [16] was inactive.

For `CC(C)Cc1ccc(C(C)C(=O)O)cc1` (stereo not drawn), the Potency result in assay [1], in [2], in assay [3], in assay [4], in assay [5] and in assay [6] was “inactive” each time. In addition, in [19], the Potency result is “inactive”. Also, the molecule was called inactive in assay [18], in [7], in [8], in assay [9], in [10] and in assay [11]. In addition, the molecule was classed as inactive in assay [12], in assay [13], in [14], in assay [15] and in [16].
